# SKKanGAS inh = S. pyogenes SKKanGAS growth inhibitors in kanamycin, primary screen, streptokinase expression inhibitor project, SKKanGAS strain, BacTiter-Glo luminescence; 300,000 tested, 1.3% active; 6 h; inhibition, % at 7.5 µM;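 active = mean replicate score, as percent of positive control median, at least 50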;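 note: strain carries kanamycin resistance gene driven by streptokinase promoter and grows in 40 µg/ml kanamycin; loss of luminescence reflects streptokinase promoter inhibition or plain growth inhibition; 0% = median of DMSO wells and 100% = positive control at its reference dose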
# TIM10 inh = growth inhibitors of isogenic TIM10 control yeast, primary screen, counter-screen for tim10-1 yeast inhibitor project, luminescence, uHTS; 330,000 tested, 1.4% active; inhibition, % at 10 µM; AID 463195, 2010; S. cerevisiae TIM10 strain growth, BacTiter-Glo luminescence, 24 h;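 active = inhibition of 40% or more at the single tested concentration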;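 note: wild-type TIM10 isogenic control strain grown at permissive 25 °C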
# tim23-1 inh = growth inhibitors of tim23-1 mutant yeast, primary screen, luminescence, uHTS; S. cerevisiae tim23-1 growth, BacTiter-Glo luminescence, 24 h; inhibition, % at 20 µM; 330,000 tested, 1.3% active;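 active = growth inhibition of the mutant yeast at or above 50%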;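 note: temperature-sensitive mutant grown at 25 °C; plate controls were DMSO-treated mutant yeast for no effect and medium wells lacking yeast for full effect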
# PfHsp90 set2 = growth inhibition of PfHsp90-expressing yeast, primary screen, antimalarial PfHsp90 inhibitor project, S. cerevisiae, BacTiter-Glo luminescence, single point, set 2; BacTiter-Glo ATP, 48 h; yeast lacking PDR1 and PDR3 efflux regulators; inhibition, % at 9.4 µM; 310,000 tested, 0.32% active;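 active = every replicate shows inhibition above about 80%, whatever the replicate mean, limit read from the data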;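 note: 0% = DMSO neutral controls and 100% = 20 µM radicicol positive controls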
# ATG4B inh = ATG4B protease inhibitors, primary screen, biochemical, fluorescence, uHTS; Cysteine protease ATG4B (Homo sapiens), Q9Y4P1; 340,000 tested, 0.51% active; ATG4B cleavage of LC3-PLA2, NBD-HPC fluorescence, 1 h; inhibition, % at 8.33 µM; in the data active = inhibition above about 40%
# Target sequence (Q9Y4P1 whole entry, looked up): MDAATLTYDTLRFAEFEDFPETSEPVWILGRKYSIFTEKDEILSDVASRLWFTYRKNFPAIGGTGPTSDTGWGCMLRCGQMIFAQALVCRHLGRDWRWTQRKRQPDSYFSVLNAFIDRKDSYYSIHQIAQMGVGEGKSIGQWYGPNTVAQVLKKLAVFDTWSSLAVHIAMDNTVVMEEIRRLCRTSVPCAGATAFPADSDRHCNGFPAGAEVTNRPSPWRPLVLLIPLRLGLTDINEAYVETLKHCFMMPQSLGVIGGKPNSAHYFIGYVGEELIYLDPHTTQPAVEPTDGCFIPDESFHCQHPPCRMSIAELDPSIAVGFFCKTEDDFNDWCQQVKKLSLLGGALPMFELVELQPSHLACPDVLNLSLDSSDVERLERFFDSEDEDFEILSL
# tim10-1 inh = growth inhibitors of tim10-1 mutant yeast, primary screen, luminescence, uHTS; S. cerevisiae tim10-1 ts strain growth, BacTiter-Glo, 24 h; inhibition, % at 20 µM; 330,000 tested, 2.2% active; AID 463190, 2010;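 active = inhibition of at least 40%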;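 note: mutant grown at 25 °C; 0% = DMSO wells with yeast and 100% = wells holding no yeast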
# tim10-1 confirm = growth inhibitors of tim10-1 mutant yeast, confirmation, single concentration, luminescence, S. cerevisiae | inhibition, % at 20 µM | S. cerevisiae tim10-1 ts strain growth, BacTiter-Glo, 24 h | 7,400 tested, 56% active | shares compounds with tim10-1 inh | AID 463213, 2010;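 active = inhibition of yeast growth at or above a set limit in either of two repeat tests at 20 µM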;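 note: tim10-1 mutant grown at permissive 25 °C to find synthetic lethal compounds; 0% = DMSO yeast wells and 100% = medium wells without yeast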
# * = called active by the depositor; u = inconclusive; x = not tested or not shown. Most compounds without a hit are left out; they make up all but 4.7% or so of the library.
SMILES,SKKanGAS inh,TIM10 inh,tim23-1 inh,PfHsp90 set2,ATG4B inh,tim10-1 inh,tim10-1 confirm
COc1ccc(OCc2nnc(SCC(=O)N3CCOCC3)o2)cc1,-18.5,-1.4,0.9,-14.1,-19.4,7.3,x
CCCCOc1ccc(C(=O)N/C(=C\c2cccc([N+](=O)[O-])c2)C(=O)OC(C)C)cc1,-0.7,-17.8,-3.3,-8.1,31.6,7.5,x
CN(Cc1ccccc1)C(=O)c1cc2ccccc2o1,-2.8,4.1,23.7,4.2,-0.8,17.1,x
O=C(CCl)N1CCN(S(=O)(=O)c2ccc3ccccc3c2)CC1,-0.5,32.6,42.2,6.7,6.0,40.3*,33.2*
COc1cnc(-c2ccccn2)nc1Sc1ccc(Cl)cc1,u,37.7,35.7,x,5.4,43.2*,30.5
CC(C)C(NC(=O)c1ccccc1)C(=O)NCC(c1ccccc1)N(C)C (stereo not given),3.9,7.4,0.8,-16.5,1.2,1.0,x
CC(C)Oc1ccccc1C1Nc2ccccc2C(=O)N1c1ccc2c(c1)OCCO2 (stereo not given),6.9,11.1,24.9,-6.4,9.1,45.7*,23.1
C/C(=N\NC(=O)c1cccnc1)c1cccc([N+](=O)[O-])c1,2.0,-4.1,11.3,-12.7,-2.8,0.5,x
COc1ccc(C(=O)O)cc1S(=O)(=O)Nc1cccc(C)c1,-3.8,-2.6,8.5,3.5,-4.5,9.5,x
O=S(=O)(Cc1ccc(Cl)cc1)CC(O)COCc1ccccc1 (stereo not given),-7.5,23.7,20.6,8.9,-6.1,23.2,x
CCOc1cccc(/C=N/NC(=S)Nc2cc(S(=O)(=O)N3CCOCC3)ccc2N2CCOCC2)c1O,22.4,12.3,20.1,8.4,-12.2,43.9*,8.4
Cc1ccc(C(=O)Nc2ccccc2C(=O)NCc2cccnc2)cc1,-5.3,9.4,11.1,0.8,-5.6,25.4,x
CC(=O)N1CCN(C(c2ccccc2)c2ccccc2)CC1,-5.9,2.7,0.0,-3.2,5.1,11.6,x
C=CCc1cccc(/C=N/NC(=O)c2ccc3nc[nH]c3c2)c1O,2.8,7.2,0.8,-10.7,-15.4,44.0*,-2.5
NC(=O)COC(=O)c1cc(-c2cccs2)nn1-c1ccccc1,-1.3,13.1,6.4,-1.7,-3.7,-3.3,x
O=C(CNC(=O)c1cccs1)OCC(=O)c1ccc2ccccc2c1,2.4,37.5,24.8,-27.7,-23.0,40.5*,15.0
CCOC(=O)C1CCCN(C(=O)Cn2sc3nc(C)cc(C)c3c2=O)C1 (stereo not given),6.4,3.0,6.9,-9.1,-2.5,40.6*,30.4
COc1ccc(N=c2scc(-c3ccc(OC)cc3)n2CCO)cc1,5.6,9.1,40.6,11.9,-6.0,40.7*,25.1
COc1ccc(CC(=O)NCCc2ccc(Cl)cc2Cl)cc1,-2.0,-20.9,27.5,-13.7,2.6,40.3*,17.4
Cc1ccc(OCc2nnc(NC(=O)c3ccco3)s2)cc1,-9.7,16.3,16.2,-9.8,-0.6,20.4,x
CCOc1cccc(/C=N/NC(=O)c2ccc3c(c2)OCCO3)c1O,95.3*,1.1,26.1,-0.3,-16.9,48.4*,-33.1
O=C(CCN1CCc2ccccc2CC1)c1ccc2c(c1)OCCO2,1.1,24.3,13.8,-14.8,-4.8,78.7*,22.2
COc1ccc2cc(-c3ccccc3F)ncc2c1,x,16.5,38.6,9.0,-0.6,15.1,x
CC(NC(=O)/C(C#N)=C/c1ccc(N2CCOCC2)cc1)c1ccccc1 (stereo not given),-5.3,21.8,32.9,-78.3,-18.5,17.6,x
CN1/C(=C/C2CC(=O)N(c3cccc4ccccc34)C2=O)C(C)(C)c2ccccc21 (stereo not given),6.3,39.5,40.7,15.2,8.5,50.7*,39.0*
SMILES,SKKanGAS inh,TIM10 inh,tim23-1 inh,PfHsp90 set2,ATG4B inh,tim10-1 inh,tim10-1 confirm
O=S(=O)(c1ccc2nc(N3CCN(c4ccccc4F)CC3)ccc2c1)N1CCCCC1,6.3,7.3,-0.3,-4.4,7.9,-7.5,x
Brc1ccc(-c2csc(-c3c[nH]c4ccccc34)n2)cc1,13.3,18.2,29.3,4.9,-2.2,27.0,x
COC(=O)Cc1[nH]nc2c1C(c1c[nH]c3ccccc13)C(C#N)=C(N)O2 (stereo not given),-13.7,1.9,11.5,x,-5.5,19.7,x
Clc1ccc(-c2csc(N3CCN(c4ccccc4)CC3)n2)cc1,2.5,-4.6,0.8,-1.8,3.3,17.1,x
CCOc1ccccc1NC(=O)CCS(=O)(=O)c1ccc(Br)cc1,-3.8,2.6,35.8,14.5,0.9,41.3*,38.9*
O=C(COc1ccc([N+](=O)[O-])cc1)Nc1nc(-c2ccccn2)cs1,57.2*,0.0,38.4,x,-11.3,41.7*,13.0
COc1ccc(OC)c(C(C)NC(=S)NC2CCCCC2)c1 (stereo not given),-13.2,30.6,27.3,-32.2,-5.0,42.4*,11.1
O=[N+]([O-])c1ccc(C2CC(c3ccccc3)=Nc3ccccc3S2)cc1 (stereo not given),-2.5,15.6,27.1,-17.1,-0.4,42.5*,20.9
COc1ccc(/C=N/n2c(-c3cc(C)[nH]n3)n[nH]c2=S)cc1,3.1,13.8,15.4,7.0,-1.6,5.6,x
Cc1cccc(NCCC(=O)c2ccc([N+](=O)[O-])cc2)c1C,2.5,23.0,21.7,x,1.2,40.4*,37.9*
COc1ccc(C(OCC(O)CNC(C)c2ccccc2)c2ccc(OC)cc2)cc1 (stereo not given),-10.8,19.4,20.9,-6.4,-9.2,9.8,x
O=C(Nc1ccc(N2CCOCC2)cc1)c1cc2ccccc2o1,-11.9,0.0,0.5,-11.1,1.2,-20.4,x
CCCC(=O)N(CCN1CCOCC1)c1nc2c(C)ccc(C)c2s1,-6.2,4.6,29.1,3.1,-6.2,42.3*,-4.0
CCN(C(=O)c1cccc(S(=O)(=O)N(C)C)c1)C12CC3CC(CC(C3)C1)C2,8.9,21.6,43.3,-3.7,-2.9,41.2*,23.2
COc1ccc(CCNC(=O)c2c(-c3ccccc3)noc2C)cc1OC,-2.3,8.5,14.7,-37.7,-2.6,4.9,x
COc1ccc(CC(=O)Nc2ccc(OC)c(NC(=O)c3ccco3)c2)cc1,-0.4,12.2,-9.6,9.7,-12.4,-5.0,x
CCOC(=O)c1cc(C)n(-c2ccc(OC)c(OC)c2)c1C,1.4,17.2,15.2,1.8,-3.5,47.1*,9.5
